Bioassay records from PubChem BioAssay.
ALDH1A1 block: ALDH1A1 (human) enzyme inhibition; P00352; Purified ALDH1A1, NADH fluorescence, propionaldehyde substrate; Potency, µM (top dose mostly 75.3 µM), most hits filed as inhibitors; hit rate 7.3% among 220,000; AID 1030; active = well fitted inhibition curve with a large enough effect, not every such curve was filed as active; inconclusive = small, poorly fitted or top-dose-only effect, or another doubt; inactive = no such curve, though single readings can be large or run the other way
HPGD block: blocks human HPGD enzyme activity; purified HPGD, NADH fluorescence kinetic, PGE2 substrate; Potency, µM, actives largely listed as inhibitors; hit rate 4.3% among 150,000; active = well fitted inhibition curve with a large enough effect, not every such curve was filed as active; inconclusive = small, poorly fitted or top-dose-only effect, or another doubt; inactive = no such curve, though single readings can be large or run the other way
Target sequence (P15428 whole entry, looked up): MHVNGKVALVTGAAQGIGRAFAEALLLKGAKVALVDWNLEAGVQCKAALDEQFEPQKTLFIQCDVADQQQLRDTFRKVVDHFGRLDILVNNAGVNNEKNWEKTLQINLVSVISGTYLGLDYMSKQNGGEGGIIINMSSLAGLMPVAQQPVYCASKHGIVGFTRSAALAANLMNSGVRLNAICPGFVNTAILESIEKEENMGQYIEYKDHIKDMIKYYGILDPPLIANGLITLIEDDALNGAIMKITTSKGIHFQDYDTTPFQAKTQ
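NADH formation kinetics: reaction with 30 uM PGE2 and 1 mM NAD+ (final), 20 nM enzyme, Tris-HCl pH 8 with Tween 20, after 15 min compound preincubation at room temperature. Fluorescence change, last versus first of five reads.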
IMPase inh: cell-permeable inhibitors of inositol monophosphatase (IMPase). P97697. CHO-M1 cells, IP1 accumulation, HTRF TR-FRET ratio. inhibition (IP1 accumulation), % at 46.1 µM. 120,000 tested, under 10 active; active = well fitted curve in the direction sought with a large enough effect in the signal ratio, not every such curve was filed as active; inconclusive = small, poorly fitted or top-dose-only effect, or a change in a side signal; inactive = no such curve, though single readings can be large or run the other way; the % refers to the signal ratio;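 also: cells stimulated with carbachol in lithium chloride buffer; higher means more IMPase inhibition seen as more IP1 and lower FRET ratio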
Target sequence (P97697 whole entry, looked up): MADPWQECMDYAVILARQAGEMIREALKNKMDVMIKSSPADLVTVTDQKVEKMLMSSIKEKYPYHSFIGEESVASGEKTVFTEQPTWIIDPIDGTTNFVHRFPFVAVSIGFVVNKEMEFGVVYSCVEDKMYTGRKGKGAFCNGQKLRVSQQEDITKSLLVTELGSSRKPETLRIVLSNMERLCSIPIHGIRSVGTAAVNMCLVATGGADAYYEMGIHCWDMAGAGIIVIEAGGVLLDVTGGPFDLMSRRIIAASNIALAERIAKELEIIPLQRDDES
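In this qHTS, compounds (final up to 46 uM) act on CHO-M1 cells that are then activated through the M1 receptor with carbachol, in pH 7.4 buffer containing 50 mM LiCl, for 30 min. IP1 accumulation is quantified by the IP-One immunoassay.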
IMPase Li cell: membrane-permeable IMPase blocker, potentiated with lithium | CHO-M1 cells, IP1 TR-FRET (IP-One), carbachol + lithium | Potency, µM (series often up to 59.4 µM), usual class: inhibitors | hit rate 0.35% among 210,000;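 also: IP1 builds up when IMPase is blocked and the TR-FRET signal falls; nearly all actives have a fitted effect of over 50% in size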
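Readout is a homogeneous TR-FRET IP1 immunoassay (Ex 320, Em 665 and 620), where raised cytosolic IP1 lowers signal. Cells were CHO-M1 treated 30 min at 37C with test compounds plus a little lithium; AC50 values came from Hill-equation fitting.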
PNC inhibitor: inhibitors of perinucleolar compartment assembly | PC3M PTB-GFP, PNC prevalence imaging, 16 h; active compounds read low | activity change (PNC), negative = inhibition, % at 10 µM | hit rate 3.1% among 140,000 | AID 2417;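 active = readout at or below -70, meaning at least 70% loss of cells showing the perinucleolar compartment, a nuclear body marking cancer cells; inconclusive = readout between -30 and a set limit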
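PC3M cells stably expressing PTB-GFP, 750–1000 cells/well, treated 16 h at 37 °C with compound (23 nl of library stock), in duplicate. After paraformaldehyde fixation and Hoechst stain, imaged at 20x; PNC prevalence scored by image analysis.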
NPSR antagonist: antagonists of human neuropeptide S receptor cAMP signaling | Potency, µM (doses to about 38.3 µM), most hits filed as inhibitors | Q6W5P4 | hit rate 1% among 220,000 | CHO-NPSR cells, cAMP TR-FRET, antagonist mode; also: nearly all actives have a fitted effect of over 50% in size
Large screens that a line does not name were inactive; ! = repeats disagree. Most compounds without a hit are left out; they make up all but 11% or so of the library. Unless noted, calls follow the shape of the dose curve; as a rule, active = well fitted curve in the direction sought with a large enough effect; inconclusive = small, poorly fitted or top-dose-only effect, or another doubt; inactive = no such curve, though single readings can be large; an effect the other way counts as inactive or inconclusive.

COc1ccc2[nH]c(=O)c(CN(Cc3cccs3)C(=S)Nc3cccc(C)c3)cc2c1	ALDH1A1 block inconclusive, HPGD block inconclusive, PNC inhibitor -100.0, NPSR antagonist inconclusive
O=C(O)c1cccc2c1C(=O)c1ccccc1-2	ALDH1A1 block 22µM (no result: HPGD block, IMPase inh, IMPase Li cell, PNC inhibitor)
COc1ccc(C2OC3C(CO)OC(n4cnc5c(=O)[nH]c(N)nc54)C3O2)cc1 (stereo not given)	HPGD block 16µM (no result: IMPase inh, PNC inhibitor, NPSR antagonist)
N#Cc1c(-c2ccco2)nc(SCc2ccc(F)cc2)[nH]c1=O	HPGD block 10µM, IMPase inh inconclusive, IMPase Li cell 13µM, NPSR antagonist 7.9µM
O=C1CC(C(=O)N(c2ccc(F)cc2)C(C(=O)NC2CCCC2)c2ccccn2)CS1 (stereo not given)	none
O=C1c2cccc3c(O)ccc(c23)C(=O)N1Cc1ccco1	ALDH1A1 block 13µM (no result: HPGD block, IMPase inh, PNC inhibitor)
CCc1cccc(C)c1NC(=S)NCc1cccn1C	ALDH1A1 block 14µM (no result: IMPase inh)
CCOC(=O)c1cnc(SCc2ccccc2)nc1N	ALDH1A1 block inconclusive, PNC inhibitor inconclusive
Oc1ccc(Br)cc1/C=N/N1CCN(Cc2ccccc2)CC1	none
O=C(NC1CCCCC1)c1cc(-c2ccco2)on1	none (no result: HPGD block, IMPase Li cell)
COc1ccc(NS(=O)(=O)c2ccc3nc(COc4ccc(Cl)c(C)c4)[nH]c3c2)cc1	PNC inhibitor -106 (no result: HPGD block, IMPase Li cell)
CCCCOC(=O)Cn1c(=O)c2c(nc3n2CCCCN3c2ccc(C)cc2)n(C)c1=O	ALDH1A1 block inconclusive, PNC inhibitor -127, NPSR antagonist inconclusive
Cc1cc(=O)[nH]c(SCc2nc3ccccc3s2)n1	NPSR antagonist inconclusive
Cc1cccc2nc(CSc3nc4ccc([N+](=O)[O-])cc4[nH]3)c(Br)n12	ALDH1A1 block 25µM, HPGD block inconclusive
COc1cc(-c2nnc(SCc3c(F)cccc3Cl)o2)cc(OC)c1OC	ALDH1A1 block 4.5µM, HPGD block inconclusive, PNC inhibitor inconclusive
CC(=O)Nc1ccc(NC(=O)C(C)Oc2ccc(Cl)cc2Cl)cc1 (stereo not given)	none (no result: HPGD block, IMPase inh, PNC inhibitor)
Cc1nnc(NC(=O)c2ccccc2C(=O)O)s1	none
COc1ccc(CC/C(C)=N\NC(N)=O)cc1	PNC inhibitor -105 (no result: IMPase inh)
Cc1cc(NC(=O)CCSc2nc(-c3ccco3)cc(C(F)(F)F)n2)no1	none
N/C(=N/OS(=O)(=O)c1ccc([N+](=O)[O-])cc1)c1ccncc1	ALDH1A1 block 31.6µM (no result: HPGD block, IMPase inh, PNC inhibitor)
NC(=O)c1ccc(-n2nnnc2SCC(=O)c2ccc(O)c(O)c2)cc1	ALDH1A1 block inconclusive (no result: HPGD block, IMPase inh, PNC inhibitor)
CC(=O)Nc1sc(N/N=C/c2ccc(C)cc2)nc1-c1ccc(C)cc1	none (no result: ALDH1A1 block, HPGD block, IMPase inh, IMPase Li cell, PNC inhibitor)
O=C(CSc1nc(-c2ccco2)cc(C(F)(F)F)n1)Nc1ccc(C(=O)N2CCCCC2)cc1	ALDH1A1 block 14µM, HPGD block 0.56µM
O=C(Oc1c(CN2CCOCC2)cc(Cl)c2cccnc12)c1cccs1	ALDH1A1 block inconclusive, NPSR antagonist inconclusive (no result: HPGD block, IMPase inh, PNC inhibitor)
COc1ccc(/C=N/NC(=O)c2cc(OC)c(OC)c(OC)c2)cc1CN1CCc2cc(OC)c(OC)cc2C1C (stereo not given)	none (no result: HPGD block, IMPase inh, PNC inhibitor)
CC1CCc2nc3ccc(S(=O)(=O)N4CCC(C(=O)NC5CCCC5)CC4)cc3c(C(=O)O)c2C1 (stereo not given)	ALDH1A1 block 39.8µM
CC(=O)Nc1ccc(S(=O)(=O)Nc2nc3ccccc3nc2Nc2ccc(S(N)(=O)=O)cc2)cc1	ALDH1A1 block inconclusive, HPGD block inconclusive
Cc1cc(C(=O)CCl)c(C)n1-c1c(C)n(C)n(-c2ccccc2)c1=O	ALDH1A1 block 13µM (no result: HPGD block, IMPase inh, PNC inhibitor)
COCCn1nnnc1CN(Cc1cccnc1)Cc1cc2cc(OC)ccc2[nH]c1=O	ALDH1A1 block inconclusive, HPGD block inconclusive, PNC inhibitor inconclusive
O=C(Nc1nccs1)c1ccc(COc2ccc(F)cc2)o1	ALDH1A1 block inconclusive, HPGD block 14µM, IMPase Li cell inconclusive
C=CCc1ccc(OCCOCCOc2cccc3cccnc23)c(OC)c1	none (no result: IMPase inh)
O=C1c2ccccc2C(=O)N1OCc1ccccc1[N+](=O)[O-]	ALDH1A1 block 25µM (no result: HPGD block, IMPase inh, PNC inhibitor)
COc1ccc(-c2cnc(N)nc2-c2ccc(OC)cc2O)cc1	none
CC(C(=O)O)c1ccc(CC2CCCC2=O)cc1 (stereo not given)	none (no result: IMPase inh, PNC inhibitor)
COc1ccccc1C1/C(=C(/O)c2ccc(C)cc2)C(=O)C(=O)N1CCN1CCOCC1 (stereo not given)	ALDH1A1 block inconclusive, PNC inhibitor inconclusive
CCc1nnc(NC(=O)CC(CN(C)S(=O)(=O)c2ccccc2)c2ccccc2)s1 (stereo not given)	none
O=C(CSC(=S)N1CCOCC1)Nc1nc(=O)c2ccccc2s1	ALDH1A1 block 6.31µM (no result: IMPase inh)
